These results are taken from PubChem BioAssay (Tox21).

SMILES strings stand for the structures. Values without a mark were called inactive. Inconclusive results are not listed. Activity calls are given as the source filed them. Unless noted, the call rests on the fitted dose curve; in most records, active means well fitted curve in the direction sought with a large enough effect in the repeat runs; inconclusive means weak or mixed curves; inactive means no such curve, though single readings can be large; an effect the other way counts as inactive or inconclusive.

In assay [1] the target is Thyrotropin receptor (Homo sapiens) (UniProt P16473). Nature of the assay: qHTS assay to identify small molecule antagonists of the thyroid stimulating hormone receptor (TSHR) signaling pathway (AID 1259385; calls by dose curve; further: nearly all actives have a fitted effect of over 20% in size). The procedure, abridged: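 Antagonist mode: compound-treated TSHR-expressing HEK293 cells were stimulated with 1.5 ng/mL TSH (final) in presence of Ro20-1724 for 30 min at RT. HTRF cAMP detection after 1 h; each compound tested at 15 concentrations, triplicate.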
Chain of Thyrotropin receptor (Homo sapiens) (P16473 whole entry, looked up): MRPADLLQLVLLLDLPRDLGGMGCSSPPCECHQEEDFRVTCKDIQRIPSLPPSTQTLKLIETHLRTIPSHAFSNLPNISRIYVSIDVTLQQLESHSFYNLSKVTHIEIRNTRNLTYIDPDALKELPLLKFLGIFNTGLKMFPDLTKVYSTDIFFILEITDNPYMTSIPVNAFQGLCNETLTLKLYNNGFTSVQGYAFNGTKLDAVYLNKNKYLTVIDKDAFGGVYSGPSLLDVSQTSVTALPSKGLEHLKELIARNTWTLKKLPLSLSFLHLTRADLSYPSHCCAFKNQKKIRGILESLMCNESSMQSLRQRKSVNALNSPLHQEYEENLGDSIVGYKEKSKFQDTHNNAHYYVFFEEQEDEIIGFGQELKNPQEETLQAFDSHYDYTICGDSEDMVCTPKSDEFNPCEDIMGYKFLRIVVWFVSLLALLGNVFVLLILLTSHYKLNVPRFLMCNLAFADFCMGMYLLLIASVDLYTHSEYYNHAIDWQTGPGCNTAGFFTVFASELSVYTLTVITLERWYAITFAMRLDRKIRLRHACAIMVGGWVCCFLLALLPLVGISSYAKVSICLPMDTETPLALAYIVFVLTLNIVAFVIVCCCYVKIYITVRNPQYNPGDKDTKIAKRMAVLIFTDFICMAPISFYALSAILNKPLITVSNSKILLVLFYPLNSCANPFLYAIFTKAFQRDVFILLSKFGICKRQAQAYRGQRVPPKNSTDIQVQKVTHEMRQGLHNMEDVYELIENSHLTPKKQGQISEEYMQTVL

Assay [2] in a line: qHTS assay to identify small molecule agonists of the estrogen receptor alpha (ER-alpha) signaling pathway in the presence of an antagonist - cell viability counter screen (AID 1259386).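 Further: series mostly up to about 92 µM; cells exposed to compounds for 22 h at 37 °C before the viability read; nearly all actives have a fitted effect of over 30% in size.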 Put shortly:
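Cytotoxicity was measured in parallel with the ERE-luciferase agonist screen, in the same wells. The cells were VM7Luc4E2, which endogenously express ER-alpha, and treatment was with compounds plus 10.0nM ICI-182,780 for 22hr.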

The target of assay [3] is Progesterone receptor (Homo sapiens) (UniProt P06401). Nature of the assay: qHTS assay to identify small molecule agonists of the progesterone receptor (PR) signaling pathway (AID 1346784; calls by dose curve; further: nearly all actives have a fitted effect of over 30% in size). Put shortly: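 PR-UAS-bla HEK 293T cells carrying a UAS-driven beta-lactamase reporter were seeded in medium with 2% charcoal-stripped FBS, preincubated 6 hr at 37C, then exposed to compounds in DMSO for 16 hr; agonism was read by LiveBLAzer B/G FRET fluorescence.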
Chain of Progesterone receptor (Homo sapiens) (P06401 whole entry, looked up): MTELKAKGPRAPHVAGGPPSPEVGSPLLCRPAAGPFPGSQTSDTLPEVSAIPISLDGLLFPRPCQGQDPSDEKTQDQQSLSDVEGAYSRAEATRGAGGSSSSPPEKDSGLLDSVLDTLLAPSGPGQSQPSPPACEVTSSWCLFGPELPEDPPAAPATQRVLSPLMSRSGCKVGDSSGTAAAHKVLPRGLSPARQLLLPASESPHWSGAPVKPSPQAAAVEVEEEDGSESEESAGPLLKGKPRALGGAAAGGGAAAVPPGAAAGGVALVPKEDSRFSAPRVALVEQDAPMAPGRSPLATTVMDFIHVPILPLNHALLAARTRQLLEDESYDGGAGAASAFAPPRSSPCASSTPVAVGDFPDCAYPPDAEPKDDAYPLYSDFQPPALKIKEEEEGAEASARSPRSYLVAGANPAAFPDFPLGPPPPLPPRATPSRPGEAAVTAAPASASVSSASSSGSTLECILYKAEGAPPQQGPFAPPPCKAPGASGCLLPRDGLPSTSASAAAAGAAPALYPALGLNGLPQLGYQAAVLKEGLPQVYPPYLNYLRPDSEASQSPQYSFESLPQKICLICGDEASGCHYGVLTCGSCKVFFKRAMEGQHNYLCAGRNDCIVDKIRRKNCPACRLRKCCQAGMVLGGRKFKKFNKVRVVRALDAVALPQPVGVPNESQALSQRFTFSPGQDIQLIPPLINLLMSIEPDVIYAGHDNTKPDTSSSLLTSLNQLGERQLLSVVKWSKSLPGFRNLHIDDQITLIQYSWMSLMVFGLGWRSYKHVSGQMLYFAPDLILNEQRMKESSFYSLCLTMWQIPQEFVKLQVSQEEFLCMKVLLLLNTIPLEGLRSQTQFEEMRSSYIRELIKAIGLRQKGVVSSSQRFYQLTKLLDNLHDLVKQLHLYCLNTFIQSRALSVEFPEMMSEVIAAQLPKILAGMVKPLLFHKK
(Quantitative high-throughput screening tests each substance at several concentrations.)

For assay [4] the target is unchanged. Nature of the assay: qHTS assay to identify small molecule antagonists of the progesterone receptor (PR) signaling pathway (AID 1346795; active means well fitted inhibition curve with a large enough effect in the signal ratio in the repeat runs, not every such curve was filed as active; the % refers to the signal ratio). Put shortly: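 PR-UAS-bla HEK293T cells carrying a UAS-driven beta-lactamase reporter were plated in medium with 2% charcoal-stripped FBS and rested 6 hr at 37C. Compounds were added with 1 nM R5020 (final) for 16 hr, then FRET substrate loaded 2 hr at room temperature.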

Assay [5] is described as follows: qHTS assay to identify small molecule antagonists of the progesterone receptor (PR) signaling pathway - cell viability counter screen (AID 1346798). Further: series mostly up to about 92 µM; nearly all actives have a fitted effect of over 50% in size. The procedure, abridged:
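PR-UAS-bla HEK293T cells in medium with 2% charcoal-stripped FBS were treated with compounds plus R5020 for 16 hr at 37C. Cell viability was then read by CellTiter-Glo luminescence after 30 min at room temperature in the same wells.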

Assay [6] is described as follows: qHTS assay to identify small molecule agonists of the progesterone receptor (PR) signaling pathway - cell viability counter screen (AID 1346799; calls by dose curve; further: nearly all actives have a fitted effect of over 45% in size). Put shortly:
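PR-UAS-bla HEK293T cells, 3,000 per well in medium with 2% charcoal-stripped FBS, were preincubated 6 hr at 37C, then exposed to compounds for 16 hr; viability was read as CellTiter-Glo luminescence after 30 min at room temperature.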

Assay [7] in a line: qHTS assay to identify small molecule antagonists of the TGF-beta/Smad signaling pathway - cell viability counter screen (AID 1346824). Further: nearly all actives have a fitted effect of over 50% in size. Put shortly:
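Cytotoxicity counter-screen run in the same wells as the beta-lactamase Smad reporter read: CellTiter-Glo luminescence after 30 min at room temperature. HEK 293T SBE-bla cells had 5 hr compound exposure at 37 C with TGF-beta1 (0.25 ng/mL stock).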

Assay [8] is described as follows: qHTS assay to identify small molecule agonists of the TGF-beta/Smad signaling pathway - cell viability counter screen (AID 1346829). Further: top concentration of the series differs between compounds; nearly all actives have a fitted effect of over 45% in size. Put shortly:
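Here the cytotoxicity of library compounds is measured in SBE-bla HEK 293T cells treated for 5 hr, using CellTiter-Glo added to wells already read for the beta-lactamase reporter.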

Assay [9] is described as follows: qHTS assay to identify small molecule agonists of the TGF-beta/Smad signaling pathway (AID 1346859; active means well fitted activation curve with a large enough effect in the signal ratio in the repeat runs, not every such curve was filed as active; the % refers to the signal ratio; further: series mostly up to about 77 µM). Put shortly:
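HEK 293T cells stably carrying a beta-lactamase reporter driven by the Smad binding element were seeded overnight, exposed to DMSO-dissolved compounds for 5 hr at 37 C, 5% CO2, then loaded with FRET substrate for 2 hr at room temperature.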

Assay [10] concerns the target Thyrotropin-releasing hormone receptor (Homo sapiens) (UniProt P34981). Kind of assay: qHTS assay to identify small molecule antagonists of the thyrotropin-releasing hormone receptor (TRHR) signaling pathway (AID 1346877; active means well fitted inhibition curve with a large enough effect in the repeat runs, not every such curve was filed as active; further: series mostly up to about 51 µM). The procedure, abridged:
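Antagonism is measured as suppression of the calcium response to 1 nM TRH in TRHR-HEK293 cells that have been dye-loaded for 2 h at 37 °C after overnight plating. Each compound is tested at 15 concentrations in triplicate.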

For assay [11] the target is unchanged. Kind of assay: qHTS assay to identify small molecule agonists of the thyrotropin-releasing hormone receptor (TRHR) signaling pathway (AID 1346891; calls by dose curve; further: series mostly up to about 58 µM). Put shortly: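 TRHR-expressing HEK293 cells were plated 18 h at 37 °C/5% CO2, loaded with calcium dye 2 h at 37 °C, then given compound in DMSO; fluorescence was read kinetically for 3 min at 1 s intervals.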
The nature of assay [12]: Human pregnane X receptor (PXR) small molecule agonists, qHTS cell viability counter screen (AID 1346977). Further: nearly all actives have a fitted effect of over 50% in size. Put shortly: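 PXR-Luc HepG2 cells in medium with 5% charcoal-stripped FBS were pre-incubated 5hr, then exposed to compounds for 24hr at 37C. Viability was read in the same wells by CellTiter-Fluor fluorescence, reagent added after 23hr with a 1hr incubation.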
Assay [13] in a line: Caspase-3/7 induction in HepG2 cells by small molecules, qHTS assay (AID 1346978). Further: nearly all actives have a fitted effect of over 15% in size. The procedure, abridged:
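Caspase-3/7 induction was measured by Caspase-Glo 3/7 luminescence (30 min, room temperature) after a 17 hr compound exposure of wild-type HepG2 cells seeded at 2,000 per well and pre-incubated 5 hr.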

Assay [14] in a line: Caspase-3/7 induction in CHO-K1 cells by small molecules, qHTS cell viability counter screen (AID 1346979). Further: nearly all actives have a fitted effect of over 35% in size. The procedure, abridged: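 Wild-type CHO-K1 cells were seeded at 1,500 per well, rested 5hr at 37 C, then exposed to compounds in DMSO. After 16hr, CellTiter-Fluor reagent was added and fluorescence read 1hr later as the viability measure.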
A short description of assay [15]: Caspase-3/7 induction in CHO-K1 cells by small molecules, qHTS assay (AID 1346980). Further: nearly all actives have a fitted effect of over 15% in size. Put shortly: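 Luminescent Caspase-Glo 3/7 read (30min, room temperature) quantified apoptosis induction. Cells were wild-type CHO-K1, treated with compound for 17hr at 37 C and 5% CO2.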
A short description of assay [16]: Caspase-3/7 induction in HepG2 cells by small molecules, qHTS cell viability counter screen (AID 1346981). Further: series mostly up to about 92 µM; nearly all actives have a fitted effect of over 30% in size. Put shortly:
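Cell viability is measured as a cytotoxicity counter screen alongside the Caspase-Glo 3/7 readout in identical wells. Wild-type HepG2 cells are treated with test compounds for 16 hr at 37 C before CellTiter-Fluor addition and a 1-hr incubation.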

For assay [17], the target named is Nuclear receptor subfamily 1 group I member 2 (Homo sapiens) (UniProt O75469). Nature of the assay: Human pregnane X receptor (PXR) small molecule agonists, qHTS assay (AID 1346982). Further: nearly all actives have a fitted effect of over 35% in size. Further: potency means the concentration at half of the fitted maximal effect. The procedure, abridged:
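Cells: HepG2 stably carrying PXR-Luc. Medium held 5% charcoal-stripped FBS. Compounds in DMSO added after 5 hr plating, incubated 24 hr, then luminescence quantified with ONE-Glo.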

Assay [18] addresses Nuclear receptor subfamily 1 group I member 2 (Rattus norvegicus) (UniProt Q9R1A7). Nature of the assay: Rat pregnane X receptor (rPXR) activation by small molecules, qHTS assay (AID 1346983). Further: nearly all actives have a fitted effect of over 20% in size. The conditions noted are these: rPXR luciferase reporter cells, One-Glo luminescence, 24 h; hits give high values. The procedure, abridged:
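Luminescent readout (One-Glo luciferase, 30 min room temperature) followed 24 hr compound treatment at 37 C of rPXR cells plated 2,000 per well and preincubated 5hr; qHTS format with compounds delivered in DMSO.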

In assay [19] the target is Nuclear receptor subfamily 1 group I member 2 (Homo sapiens) (UniProt O75469). Nature of the assay: CYP3A4 induction through human pregnane X receptor (PXR) by small molecules, qHTS assay (AID 1346984). Further: nearly all actives have a fitted effect of over 40% in size. Put shortly:
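Quantitative HTS in DPX-2 cells, i.e. HepG2 transfected with PXR response element and CYP3A4-promoter luciferase. Compounds in DMSO incubated 24hr at 37C; then P450-Glo CYP3A4 substrate, 3uM final, 3hr; One-Glo luminescence.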

Assay [20] shares this target. Kind of assay: Human pregnane X receptor (PXR) activation by small molecules, qHTS assay (AID 1346985). Further: nearly all actives have a fitted effect of over 40% in size. The procedure, abridged: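 DPX-2 cells (HepG2 co-transfected with a PXR response element and a CYP3A4-promoter luciferase construct) were seeded at 2,000 per well, rested 5 hr at 37C, then exposed to DMSO-dissolved compounds for 24 hr. Activation was read as luciferase luminescence.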
On the % scale 0 is the no-effect control and ±100 the full control effect.

Chain of Nuclear receptor subfamily 1 group I member 2 (Homo sapiens) (O75469 whole entry, looked up): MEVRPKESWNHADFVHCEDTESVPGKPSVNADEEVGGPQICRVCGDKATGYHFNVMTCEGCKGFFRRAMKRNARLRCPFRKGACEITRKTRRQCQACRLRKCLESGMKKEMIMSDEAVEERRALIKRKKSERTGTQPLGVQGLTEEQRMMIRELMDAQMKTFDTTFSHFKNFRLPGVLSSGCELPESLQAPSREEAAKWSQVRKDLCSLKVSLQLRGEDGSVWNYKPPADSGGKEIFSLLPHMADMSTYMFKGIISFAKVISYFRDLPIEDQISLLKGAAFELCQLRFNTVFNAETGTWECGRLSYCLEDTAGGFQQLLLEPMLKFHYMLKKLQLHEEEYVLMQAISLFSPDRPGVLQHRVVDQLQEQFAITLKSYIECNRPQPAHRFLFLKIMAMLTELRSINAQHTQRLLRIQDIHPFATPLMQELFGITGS
Chain of Thyrotropin-releasing hormone receptor (Homo sapiens) (P34981 whole entry, looked up): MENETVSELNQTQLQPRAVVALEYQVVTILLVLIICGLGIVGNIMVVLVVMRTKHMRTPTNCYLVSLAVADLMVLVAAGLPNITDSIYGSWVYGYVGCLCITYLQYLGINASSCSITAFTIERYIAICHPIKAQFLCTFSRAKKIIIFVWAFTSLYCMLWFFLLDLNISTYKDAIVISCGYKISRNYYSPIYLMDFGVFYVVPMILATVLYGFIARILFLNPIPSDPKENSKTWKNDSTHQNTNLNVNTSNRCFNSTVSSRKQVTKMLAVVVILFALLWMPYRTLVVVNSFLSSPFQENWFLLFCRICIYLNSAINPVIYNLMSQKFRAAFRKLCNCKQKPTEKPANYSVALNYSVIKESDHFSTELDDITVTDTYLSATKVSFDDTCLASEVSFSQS
Chain of Nuclear receptor subfamily 1 group I member 2 (Rattus norvegicus) (Q9R1A7 whole entry, looked up): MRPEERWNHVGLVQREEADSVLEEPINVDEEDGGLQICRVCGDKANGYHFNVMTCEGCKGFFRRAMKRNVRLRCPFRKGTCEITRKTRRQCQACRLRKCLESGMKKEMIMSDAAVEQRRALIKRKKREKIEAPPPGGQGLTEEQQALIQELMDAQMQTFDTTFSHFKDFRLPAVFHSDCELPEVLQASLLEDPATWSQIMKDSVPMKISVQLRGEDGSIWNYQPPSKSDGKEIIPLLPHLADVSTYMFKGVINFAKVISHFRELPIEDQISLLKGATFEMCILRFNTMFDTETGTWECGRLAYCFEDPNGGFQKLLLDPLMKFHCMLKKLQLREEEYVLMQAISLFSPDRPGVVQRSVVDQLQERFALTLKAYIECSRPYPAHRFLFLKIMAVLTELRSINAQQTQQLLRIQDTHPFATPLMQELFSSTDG

As for `O=S(O)(O)=S`, the activity change, negative = inhibition in assay [1] is 2.15% [at 8.39 µM]; in [4], 2.55% [at 8.39 µM]. For the same molecule, the activity change, negative = cytotoxicity in [2] was 1.38% [at 8.39 µM]; in [5] it was 5.98% [at 8.39 µM]; in [6] it was -1.49% [at 8.39 µM]; in assay [8], 1.63% [at 6.97 µM]; in assay [12], -0.159% [at 8.39 µM]; in assay [14], 4.08% [at 8.39 µM]. In assay [16], the activity change, negative = cytotoxicity was -0.702% [at 8.39 µM]. Further, the activation in assay [3] was -0.0718% [at 8.39 µM]; in assay [9] it was 3.3% [at 6.97 µM]; in assay [11], 0.644% [at 5.23 µM]; in assay [17], 4.46% [at 8.39 µM]. In assay [7], the viability change, negative = cytotoxic is -0.132% [at 6.97 µM]. Moreover, the activity, negative = inhibition in [10] was 1.85% [at 4.65 µM]. Also, in [13], the caspase activation was 0.115% [at 8.39 µM]. The caspase-3/7 activation in assay [15] was 0.413% [at 8.39 µM].
On to `CCCCCCCCC1CCC(=O)O1` (configuration not stated), for which the call in assay [1], in [7], in assay [8], in assay [9], in [10] and in [11] was inactive. Besides, the outcome in assay [15] was inactive. For the same molecule, the Potency entry in assay [2], in assay [3], in assay [4], in assay [5], in assay [6] and in [12] was “inactive” throughout. For the same molecule, the Potency result in [13], in [14] and in [16] was “inactive” in each case. Further, the Potency in assay [17] was 30.6 µM (active).
`N[C@@H](COP(=O)(O)O)C(=O)O`: the results for the activity change, negative = inhibition in assay [1] and in [4] were -0.736% [at 19 µM] and 6.07% [at 18.9 µM], respectively. In addition, the activity change, negative = cytotoxicity was 0.187% [at 19 µM] in [2]; -0.532% [at 18.9 µM] in assay [5]; 13.8% [at 19 µM] in assay [6]; 0.5% [at 15.8 µM] in assay [8]; 17.9% [at 19 µM] in [12]; 4.45% [at 19 µM] in [14]. Also, in assay [16], the activity change, negative = cytotoxicity was 5.73% [at 19 µM]. Further, the activation is 0.26% [at 19 µM] in assay [3], -0.654% [at 15.8 µM] in [9], -0.175% [at 11.8 µM] in assay [11] and 9.49% [at 19 µM] in [17]. The viability change, negative = cytotoxic in assay [7] was -0.3% [at 15.8 µM]. The activity, negative = inhibition in assay [10] was -1.81% [at 10.5 µM]. For the same molecule, the caspase activation in assay [13] is 0.675% [at 19 µM]. Moreover, in [18], the max activation was -0.35%. In addition, the Potency result in assay [19] and in assay [20] was “inactive” in each case.
As to `O=C1c2ccccc2C(=O)C1c1ccccc1`, the result in [1], in assay [7], in assay [8], in assay [9], in assay [10] and in assay [11] was inactive. Moreover, the outcome in assay [15] was inactive. In addition, the Potency entry in [2], in assay [3], in [4], in assay [5], in assay [6] and in assay [12] was “inactive” each time. Besides, the Potency result in [13], in [14], in assay [17], in assay [19] and in assay [20] was “inactive” in each case. Further, the max activation in assay [18] is -1.16%.
Consider `Cc1ccc(C=O)cc1C`, for which the call in assay [1], in assay [7], in assay [8], in assay [9], in assay [10] and in [11] was inactive. Moreover, the result in assay [15] was inactive. The Potency entry in [2], in assay [3], in assay [4], in assay [5], in assay [6] and in assay [12] was “inactive” each time. The Potency result in assay [13], in assay [14] and in assay [16] was “inactive” throughout.
On to `CCOC(=O)/C=C/c1ccccc1`, for which the molecule was called inactive in [1], in assay [7], in assay [8], in assay [9], in assay [10] and in assay [11]. The call in [15] was inactive. Further, the Potency entry in assay [2], in [3], in [4], in assay [5], in [6] and in assay [12] was “inactive” each time. The Potency entry in [13], in assay [14], in [16] and in [17] was “inactive” in each case.
For `CCO[Si](CCCS)(OCC)OCC`, the molecule was called inactive in [1], in assay [7], in assay [8], in [9], in assay [10] and in assay [11]. Also, in assay [15], the result was inactive. Further, the Potency result in assay [2], in assay [3], in assay [4], in assay [5], in [6] and in assay [12] was “inactive” each time. In addition, the Potency entry in assay [13], in [14], in assay [16] and in assay [17] was “inactive” each time.
